Laboratory results: the supplement of paper PMC8371130
Counter-ions that a name gives are not always drawn.

System: HL-1
Test: relative cell viability (CellTiter-Glo) vs DMSO control (% of DMSO control); higher = more viable cells
Method in brief: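 Plating of HL-1 mouse atrial cardiomyocytes at 1000 cells per well in 384-well plates was done together with compounds at 40, 200, 1000 or 5000 nM in 0.01% DMSO. A day later the cells faced 48 h of 1% O2 and then 24 h of reoxygenation, or matching normoxia. Viability was measured via CellTiter-Glo luminescence and set relative to vehicle-treated control cells.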

[1] = oxygen condition: hypoxia 48 h (1% O2) + reoxygenation 24 h, 40 nM
[2] = oxygen condition: hypoxia 48 h (1% O2) + reoxygenation 24 h, 200 nM
[3] = oxygen condition: hypoxia 48 h (1% O2) + reoxygenation 24 h, 1000 nM
[4] = oxygen condition: hypoxia 48 h (1% O2) + reoxygenation 24 h, 5000 nM
[5] = oxygen condition: normoxia 72 h, 40 nM
[6] = oxygen condition: normoxia 72 h, 200 nM
[7] = oxygen condition: normoxia 72 h, 1000 nM
[8] = oxygen condition: normoxia 72 h, 5000 nM

Structure (SMILES)	relative cell viability [1]	relative cell viability [2]	relative cell viability [3]	relative cell viability [4]	relative cell viability [5]	relative cell viability [6]	relative cell viability [7]	relative cell viability [8]
CC(C)c1nc(CN(C)C(=O)N[C@@H](CCN2CCOCC2)C(=O)N[C@H](CC[C@H](Cc2ccccc2)NC(=O)OCc2cncs2)Cc2ccccc2)cs1 [Cobicistat]	109	109	108	120	111	107	108	113
C[C@H](Cc1cc2c(c(C(N)=O)c1)N(CCCO)CC2)NCCOc1ccccc1OCC(F)(F)F [Silodosin]	106	98.3	102	105	102	104	108	104
CO[C@H]1C(=O)[C@]2(C)[C@@H](OC)C[C@H]3OC[C@@]3(OC(C)=O)[C@H]2[C@H](OC(=O)c2ccccc2)[C@]2(O)C[C@H](OC(=O)[C@H](O)[C@@H](NC(=O)OC(C)(C)C)c3ccccc3)C(C)=C1C2(C)C [Cabazitaxel]	32.1	34.3	39.6	36.6	24.7	27.2	26.8	29.7
Nc1nc(Cl)nc2c1ncn2[C@@H]1O[C@H](CO)[C@@H](O)[C@@H]1F [Clofarabine]	114	69.7	6.59	2.39	106	62.6	3.43	1.95
O=c1oc2cc(O)ccc2s1 [Tioxolone]	106	104	108	110	107	109	113	106
CC(C)(C)CC(C)(C)c1ccc(OCCOCC[N+](C)(C)Cc2ccccc2)cc1 [Benzethonium chloride]	102	94.7	75.7	17.6	97.9	93.1	66.7	18
COc1ccc(CC(C)NCC(O)c2ccc(O)c(NC=O)c2)cc1 (stereo unspecified) [Formoterol hemifumarate]	100	98.7	102	111	104	106	98.9	106
COc1ccccc1OCC(O)CN1CCN(CC(=O)Nc2c(C)cccc2C)CC1 (stereo unspecified) [Ranolazine dihydrochloride]	88.7	89.7	86.8	108	98.5	97.1	98.8	110
COc1ccc2[nH]cc(CCNC(C)=O)c2c1 [Melatonin]	113	105	113	114	108	114	109	119
CN(CCOc1ccc(CC2SC(=O)NC2=O)cc1)c1ccccn1 (stereo unspecified) [Rosiglitazone]	104	104	98.3	104	99.2	105	98.4	104
CC(Oc1c(Cl)cccc1Cl)C1=NCCN1 (stereo unspecified) [Lofexidine  HCl]	99.4	101	99.6	118	98.3	103	89.6	108
COc1ccc(C[C@@H]2c3cc(OC)c(OC)cc3CC[N@+]2(C)CCC(=O)OCCCCCOC(=O)CC[N@@+]2(C)CCc3cc(OC)c(OC)cc3[C@H]2Cc2ccc(OC)c(OC)c2)cc1OC [Cisatracurium besylate]	108	100	107	109	105	103	109	128
Nc1[nH]cnc2ncnc1-2 [Adenine sulfate]	101	101	105	111	113	105	110	113
COc1cc(C(C)=O)ccc1OCCCN1CCC(c2noc3cc(F)ccc23)CC1 [Iloperidone]	108	104	107	107	99.6	109	119	109
C#C[C@]1(O)CC[C@H]2[C@@H]3CCc4cc(OC)ccc4[C@H]3CC[C@@]21C [Mestranol]	101	106	101	101	99.9	97.3	103	85.7
CNC(=O)CN(CCN(CCN(CC(=O)[O-])CC(=O)NC)CC(=O)[O-])CC(=O)[O-].[Gd+3] [Gadodiamide]	98	104	98.5	106	103	98.8	107	112
Nc1nc(=O)c2c([nH]1)NCC(CNc1ccc(C(=O)N[C@@H](CCC(=O)O)C(=O)O)cc1)N2C=O (stereo partly specified) [Leucovorin Calcium]	106	111	110	104	98	101	102	95.3
CC(=O)[C@H]1CC[C@H]2[C@@H]3CC=C4C[C@@H](O)CC[C@]4(C)[C@H]3CC[C@]12C [Pregnenolone]	100	103	106	117	101	101	105	107
Nc1ccn([C@@H]2O[C@H](CO)[C@@H](O)C2(F)F)c(=O)n1 [Gemcitabine HCl]	3.53	3.99	3.86	3.72	3.77	4.75	3.77	3.39
CN(C)C/C=C/C(=O)Nc1cc2c(Nc3ccc(F)c(Cl)c3)ncnc2cc1O[C@H]1CCOC1 [Afatinib]	102	107	85.9	64.7	102	102	72.5	17.6
O=C(O)C1(C(=O)O)CCC1.[NH2-].[NH2-].[Pt+2] [Carboplatin]	110	109	95.3	112	100	106	108	119

Structure (SMILES)	relative cell viability [1]	relative cell viability [2]	relative cell viability [3]	relative cell viability [4]	relative cell viability [5]	relative cell viability [6]	relative cell viability [7]	relative cell viability [8]
O=C(c1cc(Cc2n[nH]c(=O)c3ccccc23)ccc1F)N1CCN(C(=O)C2CC2)CC1 [Olaparib]	86.7	84.4	76.2	61.1	79	86.6	70.1	60
O=C1C(O)=C([C@H]2CC[C@H](c3ccc(Cl)cc3)CC2)C(=O)c2ccccc21 [Atovaquone]	98.8	103	113	112	98.2	104	98.5	115
C[N+](C)(C)C[C@H](O)CC(=O)[O-] [L-carnitine]	102	104	103	113	101	107	102	107
COc1cc([C@@H]2c3cc4c(cc3[C@@H](O[C@@H]3O[C@@H]5CO[C@@H](C)O[C@H]5[C@H](O)[C@H]3O)[C@H]3COC(=O)[C@H]23)OCO4)cc(OC)c1O [Etoposide]	85.7	67.1	46.6	19.1	91.3	60.8	40	13.9
O=C(O)/C=C/c1ccc(Cn2ccnc2)cc1 [Ozagrel HCl]	103	102	102	96.7	90.2	96.8	104	97.8
CS(=O)(=O)Nc1ccc([N+](=O)[O-])cc1Oc1ccccc1 [Nimesulide]	105	105	109	103	108	105	102	104
O=C(O[C@H]1CN2CCC1CC2)N1CCc2ccccc2[C@@H]1c1ccccc1 [Solifenacin succinate]	110	111	115	106	104	112	105	113
O=C1Cc2cc(CCN3CCN(c4nsc5ccccc45)CC3)c(Cl)cc2N1 [Ziprasidone hydrochloride]	105	101	106	102	107	98.2	104	98.4
Cc1onc(-c2ccccc2Cl)c1C(=O)N[C@@H]1C(=O)N2[C@@H]1SC(C)(C)[C@@H]2C(=O)O [Cloxacillin sodium]	96	106	106	107	101	102	102	100
CCCCC1=NC2(CCCC2)C(=O)N1Cc1ccc(-c2ccccc2-c2nnn[nH]2)cc1 [Irbesartan]	103	102	107	108	107	105	102	107
COC(=O)C1=C(C)NC(C)=C(C(=O)OC2CCCN(Cc3ccccc3)C2)C1c1cccc([N+](=O)[O-])c1 (stereo unspecified) [Benidipine hydrochloride]	104	113	109	25	114	109	102	24
Oc1ccc(OCc2ccccc2)cc1 [Monobenzone]	99.6	114	110	103	107	104	108	99.8
Clc1ccc(C(Cn2ccnc2)OCc2ccc(Sc3ccccc3)cc2)c(Cl)c1 (stereo unspecified) [Fenticonazole nitrate]	102	102	105	107	102	98	101	104
COc1ccccc1N1CCN(CC(O)COc2cccc3ccccc23)CC1 (stereo unspecified) [Naftopidil]	103	101	104	101	102	100	102	103
CC(C)[C@H](N)C(=O)OCC(CO)OCn1cnc2c(=O)nc(N)[nH]c21 (stereo partly specified) [valganciclovir hydrochloride]	107	107	107	121	108	110	114	115
CNC(=O)c1ccc(N2C(=S)N(c3ccc(C#N)c(C(F)(F)F)c3)C(=O)C2(C)C)cc1F	99.6	103	51.5	106	99.6	102	106	109
O=C(NCCN1CCOCC1)c1ccc(Cl)cc1 [Moclobemide]	113	111	102	120	108	100	119	121
CC#CCn1c(N2CCC[C@@H](N)C2)nc2c1c(=O)n(Cc1nc(C)c3ccccc3n1)c(=O)n2C [Linagliptin]	96.7	103	104	105	106	105	107	106
NCCC(O)(P(=O)(O)O)P(=O)(O)O [Pamidronate Disodium]	98.6	106	107	76.5	107	99.9	108	105
CC(C)C[C@H](NC(=O)[C@H](CCc1ccccc1)NC(=O)CN1CCOCC1)C(=O)N[C@@H](Cc1ccccc1)C(=O)N[C@@H](CC(C)C)C(=O)[C@@]1(C)CO1 [Carfilzomib]	3.62	3.8	4.12	3.78	3.3	4.04	3.72	3.71
CC(C)n1c(/C=C/C(O)CC(O)CC(=O)O)c(-c2ccc(F)cc2)c2ccccc21 (stereo unspecified) [Fluvastatin sodium]	88.9	57.3	17.3	3.7	101	83.5	28.6	4.76
